Screening data: PubChem, National Center for Advancing Translational Sciences (NCATS)
This is a sample that favours compounds with a hit; in the whole collection about 1.3% have one here.
Mito fusion yeast: mitochondrial division inhibition or fusion activation. hit rate 0.23% among 320,000. S. cerevisiae fusion-defective mutant growth rescue, CellTiterGlo 48 h. Potency, µM (doses to about 46.1 µM), hits mostly activators; note: nearly all actives have a fitted effect of over 45% in size
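Growth-rescue viability read-out: after 48 h at the non-permissive 37C in glycerol/ethanol YPEG, yeast mitochondrial fusion mutants are measured by CellTiterGlo luminescence; compounds (23 nl pinned per well) restoring growth score as division inhibitors or fusion activators.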
BRCA1 expr up: activators of BRCA1 expression. MCF7-BRCA1-FFLuc reporter, luminescence, 48 h; response scale: scaled: vehicle 0%, 10 µM genistein 100%. Potency, µM (highest dose often 46.1 µM), most hits filed as activators. hit rate 1.1% among 380,000. AID 624202; note: nearly all actives have a fitted effect of over 80% in size
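Compounds are tested at multiple concentrations on MCF7 BRCA1-luciferase reporter cells seeded at 2000 per well; after 48 h, a single luminescence end-point is taken and curves fitted to the normalized data.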
p53 reactivation: restores transcriptional activity of mutant p53; hit rate 0.063% among 320,000; AID 504706; Potency, µM (titrated, usually from 92.2 µM), actives largely listed as activators; H1299 p53-A138V BP100-luciferase reporter, luminescence, 24 h; note: nearly all actives have a fitted effect of over 45% in size
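p53-null H1299 cells stably carrying temperature-sensitive p53-A138V and a BP100-luciferase reporter were pinned with compounds (4-point, 1:5 series) and held 24 hrs at 37 deg C. Luminescence was read 10 min after detection reagent.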
TCR act: T cell receptor activation; primary human leukocytes, anti-CD3, IL-2 HTRF, 48 h; Potency, µM (doses to about 9.22 µM), most hits filed as activators; 330,000 tested, under 10 active; AID 504894
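1) Mix primary human leukocytes, a-CD3 beads and compound. 2) Incubate 48 hr. 3) Add HTRF IL-2 reagents (a-IL-2-K, a-IL-2-d2).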
IL-2 act: activators of IL-2; hit rate 0.065% among 360,000; activation, % (series mostly up to about 46 µM); IL-2 activation reporter assay, cell-based qHTS; stimulated with anti-CD3/CD4/CD28 beads; in transgenic mouse T cells; in the data active = activation above about 50%; inconclusive = mostly about 30% to 49%
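Unstimulated transgenic mouse T cells; 60-min compound exposure; bead-based TCR/CD4/CD28 stimulation; 18 h culture, 37 degrees C; dual fluorescence (EGFP, DsRed) plate cytometry.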
Large screens that a line does not name were inactive; ! = a repeat was not active. Unless noted, calls come from the whole dose curve; as a rule, active = well fitted curve in the direction sought with a large enough effect; inconclusive = small, poorly fitted or top-dose-only effect, or another doubt; inactive = no such curve, though single readings can be large; an effect the other way counts as inactive or inconclusive.

CCN(CC)C(=O)c1ccc(NC(=O)c2cn(-c3ccccc3)nc2-c2ccc(OC)cc2)cc1	none
O=C1NC(=O)N(c2ccccc2)C(=O)/C1=C\c1ccc2c3c(cccc13)CC2	none (no result: BRCA1 expr up, IL-2 act)
Cc1cc(/C=C2\C(=O)NC(=O)N(c3cccc(Br)c3)C2=O)c(C)n1C	IL-2 act 68
O=C(Oc1ccc([N+](=O)[O-])cc1)N1CCN(/[N+]([O-])=N/Oc2ccc([N+](=O)[O-])cc2[N+](=O)[O-])CC1	none (no result: Mito fusion yeast, p53 reactivation, TCR act, IL-2 act)
CS(=O)(=O)NNC(=O)Cn1nnc(-c2ccc(OCc3ccccc3Cl)cc2)n1	BRCA1 expr up 11µM (no result: Mito fusion yeast, p53 reactivation)
CC(C)[C@@]1(NC(=O)[C@@H]2C[C@@H]3c4cccc5[nH]cc(c45)C[C@H]3N(C)C2)O[C@@]2(O)[C@@H]3CCCN3C(=O)[C@H](Cc3ccccc3)N2C1=O	Mito fusion yeast 23µM!
Cc1cc(/C=C/c2cccc3sc(C)[n+](CCCCI)c23)ccc1N(CCCl)CCCl	none (no result: Mito fusion yeast, p53 reactivation, TCR act, IL-2 act)
CC(=O)NCC(N)C(=O)c1ccc(Cl)c(Cl)c1 (stereo unspecified)	none (no result: Mito fusion yeast, p53 reactivation, TCR act, IL-2 act)
CN1CC[C@@]2(C)c3cc(O)ccc3N(C)C12 (stereo partly specified)	Mito fusion yeast inconclusive (no result: p53 reactivation, TCR act, IL-2 act)
CCCOP(=O)(O)c1c([N+](=O)[O-])cc(C(F)(F)F)cc1[N+](=O)[O-] (tested in a mixture with another compound)	BRCA1 expr up 10µM (no result: TCR act)
CC(c1nccs1)N(C)C(=O)c1cn(Cc2cccc3ccccc23)nn1 (stereo unspecified)	BRCA1 expr up inconclusive, p53 reactivation inconclusive
CC(C)(C)NC(=O)C1CC2CCCCC2CN1 (stereo unspecified)	Mito fusion yeast 3.5µM
COC(=O)Cn1cc(/C=C2\C(=O)NC(=O)N(c3ccc(OC)cc3)C2=O)c2ccccc21	IL-2 act 92
O=C1NC(=O)N(c2ccccc2)C(=O)/C1=C/c1ccc(Sc2ccccc2)o1	IL-2 act 96
NCC(=O)c1ccc2ccccc2c1	none (no result: Mito fusion yeast, p53 reactivation, TCR act, IL-2 act)
CCOP(=O)(Oc1ccccc1)c1c([N+](=O)[O-])cc(C(F)(F)F)cc1[N+](=O)[O-] (stereo unspecified)	none
CCC1=Nc2cc(C(=O)N3CCC4(CC3)OCCO4)ccc2Sc2ccc(Br)cc21	Mito fusion yeast 18µM
COc1cc2nc(N3CCCN(C)CC3)nc(N(C)C3CCN(C)CC3)c2cc1OC	none (no result: Mito fusion yeast, p53 reactivation, TCR act, IL-2 act)
c1ccc(-c2ccc(C(c3ccccc3)n3ccnc3)cc2)cc1 (stereo unspecified)	Mito fusion yeast 14µM
Cc1cc(/C=C2/C(=O)NC(=O)N(c3ccc(Br)cc3)C2=O)c(C)n1C	none
O=C1NC(=O)N(c2cccc(Cl)c2)C(=O)/C1=C\c1ccc(Sc2nc3ccccc3[nH]2)o1	none
CC(=O)c1ccc(NC(=O)CSc2nc(=O)cc(N)n2-c2ccccc2)cc1	BRCA1 expr up 10µM
Oc1ccccc1-[n+]1c(-c2ccccc2)cc(-c2ccccc2)c(O)c1-c1ccccc1	Mito fusion yeast 11µM
Nc1ccc2c3c(cccc13)CC2	IL-2 act 83
CC(C)[C@@]1(NC(=O)[C@@H]2C=C3c4cccc5[nH]cc(c45)C[C@H]3N(C)C2)O[C@@]2(O)[C@@H]3CCCN3C(=O)[C@H](Cc3ccccc3)N2C1=O	none (no result: BRCA1 expr up, TCR act, IL-2 act)
